From PubChem BioAssay (Tox21) come the findings set out here.

Results filed as inconclusive are left out. The source made the active and inactive calls. Unless noted, calls come from the whole dose curve; as a rule, active = well fitted curve in the direction sought with a large enough effect in the repeat runs; inconclusive = weak or mixed curves; inactive = no such curve, though single readings can be large; an effect the other way counts as inactive or inconclusive.

Experiment [1] is described as follows: qHTS assay to identify small molecule antagonists of the thyroid receptor (TR) signaling pathway - cell viability counter screen (AID 743064). Note: nearly all actives have a fitted effect of over 50% in size. A digest of the protocol:
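Counter screen for cytotoxicity: compound plus T3 (1 nM final) on GH3.TRE-Luc cells, 23.5 h at 37 °C, then fluorescence viability readout with CellTiter-Fluor.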
On the technique in general: qHTS replaces the single test concentration by a dilution series.

Experiment [2] in a line: qHTS assay to identify small molecule antagonists of the thyroid receptor (TR) signaling pathway (AID 743065). Note: series mostly up to about 70 µM; nearly all actives have a fitted effect of over 55% in size. In short, it runs like this:
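GH3.TRE-Luc rat pituitary cells (two TREs driving luciferase) were dosed with compound, then stimulated with 1 nM T3 (final) for 23.5 h at 37 C. ONE-Glo luminescence was the read-out, with CellTiter-Fluor fluorescence as the cytotoxicity counter-screen.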

Experiment [3] relates to thyroid hormone receptor (rat, GH3 cells). As to the kind of experiment: qHTS assay to identify small molecule agonists of the thyroid receptor (TR) signaling pathway (AID 743066; calls by dose curve).
Experiment [4] deals with Estrogen receptor (Homo sapiens) (UniProt P03372). In words: qHTS assay to identify small molecule antagonists of the estrogen receptor alpha (ER-alpha) signaling pathway (AID 743069; active = well fitted curve in the direction sought with a large enough effect in the signal ratio in the repeat runs, not every such curve was filed as active; the % refers to the signal ratio). In short, it runs like this:
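Beta-lactamase FRET fluorescence is read after 2 hr at room temperature with LiveBLAzer B/G substrate. Before that, ER-alpha-bla HEK293 cells sit 4 hr after plating, then receive compound plus 17beta-estradiol and incubate 18 hr at 37C.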

A short description of experiment [5]: qHTS assay to identify small molecule antagonists of the estrogen receptor alpha (ER-alpha) signaling pathway - cell viability counter screen (AID 743074; calls by dose curve;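 note: HEK293 cells carrying ER-alpha-UAS-bla reporter stimulated with 17beta-estradiol; nearly all actives have a fitted effect of over 45% in size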).
Experiment [6] addresses Estrogen receptor (Homo sapiens) (UniProt P03372). In words: qHTS assay to identify small molecule agonists of the estrogen receptor alpha (ER-alpha) signaling pathway (AID 743075; calls by dose curve;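 note: HEK293 GripTite cells with ER-alpha and UAS-driven beta-lactamase reporter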).
The target is the same in experiment [7]. As to the kind of experiment: qHTS assay to identify small molecule agonists of the estrogen receptor alpha (ER-alpha) signaling pathway using the BG1 cell line (AID 743079). Note: nearly all actives have a fitted effect of over 20% in size. Note: potency is the fitted concentration of half-maximal effect.
The nature of experiment [8]: qHTS assay to identify small molecule antagonists of the estrogen receptor alpha (ER-alpha) signaling pathway using the BG1 cell line (AID 743080; calls by dose curve;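 note: BG1 cells stimulated with 17beta-estradiol alongside compound; series mostly up to about 70 µM; nearly all actives have a fitted effect of over 25% in size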). A digest of the protocol: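 Luminescence from a 4×ERE-luciferase reporter in BG1-Luc-4E2 cells served as read-out. Cells, pre-cultured 5 days in stripped-serum phenol-red-free medium, were exposed to compound with 17beta-estradiol co-stimulation for 21.5 h at 37 C.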

Experiment [9] in a line: qHTS assay to identify small molecule antagonists of the estrogen receptor alpha (ER-alpha) signaling pathway using the BG1 cell line - cell viability counter screen (AID 743081).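 Note: compound given together with 17beta-estradiol as the ER stimulus; series mostly up to about 70 µM; nearly all actives have a fitted effect of over 45% in size.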
The next experiment has as its target Aromatase (Homo sapiens) (UniProt P11511). In words: qHTS assay to identify aromatase inhibitors (AID 743083). Note: series mostly up to about 70 µM; nearly all actives have a fitted effect of over 55% in size.
The nature of experiment [10]: qHTS assay to identify aromatase inhibitors - cell viability counter screen (AID 743084).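 Note: cells stimulated with testosterone during compound exposure; nearly all actives have a fitted effect of over 55% in size.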
In experiment [11] the target is Aryl hydrocarbon receptor (Homo sapiens) (UniProt P35869). In words: qHTS assay to identify small molecule that activate the aryl hydrocarbon receptor (AhR) signaling pathway (AID 743085).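 Note: HG2L7.5c1 human HepG2 liver cells with stably integrated DRE-driven firefly reporter; series mostly up to about 70 µM; nearly all actives have a fitted effect of over 15% in size.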 In short, it runs like this:
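Measured in HG2L7.5c1 cells: CellTiter-Fluor signal (30 min incubation, 37C) for viability, then luciferase luminescence (30 min, room temperature). Compound contact time was 24 h at 37C, following a 5 h pre-incubation.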

Experiment [12] is described as follows: qHTS assay to identify small molecule that activate the aryl hydrocarbon receptor (AhR) signaling pathway - cell viability counter screen (AID 743086).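 Note: HepG2 liver cells carrying the AhR DRE luciferase reporter; series mostly up to about 70 µM; nearly all actives have a fitted effect of over 45% in size.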 In short, it runs like this:
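HepG2-AhR-luc (HG2L7.5c1) cells, 4000/well, treated 24 h at 37 C with compound; viability measured as CellTiter-Fluor fluorescence after 30 min in the same wells as the luciferase read.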

The target in experiment [13] is Peroxisome proliferator-activated receptor gamma (Homo sapiens) (UniProt P37231). As to the kind of experiment: qHTS assay to identify small molecule antagonists of the peroxisome proliferator-activated receptor gamma (PPARg) signaling pathway (AID 743191; calls by dose curve; note: series mostly up to about 63 µM; nearly all actives have a fitted effect of over 30% in size). A digest of the protocol: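 GeneBLAzer PPARg UAS-bla HEK293H cells, 5 h post-plating, exposed to compounds 17 h at 37C. LiveBLAzer B/G FRET substrate added for 1 h at room temperature; beta-lactamase reporter read by fluorescence intensity.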
Chain of Peroxisome proliferator-activated receptor gamma (Homo sapiens) (P37231 whole entry, looked up): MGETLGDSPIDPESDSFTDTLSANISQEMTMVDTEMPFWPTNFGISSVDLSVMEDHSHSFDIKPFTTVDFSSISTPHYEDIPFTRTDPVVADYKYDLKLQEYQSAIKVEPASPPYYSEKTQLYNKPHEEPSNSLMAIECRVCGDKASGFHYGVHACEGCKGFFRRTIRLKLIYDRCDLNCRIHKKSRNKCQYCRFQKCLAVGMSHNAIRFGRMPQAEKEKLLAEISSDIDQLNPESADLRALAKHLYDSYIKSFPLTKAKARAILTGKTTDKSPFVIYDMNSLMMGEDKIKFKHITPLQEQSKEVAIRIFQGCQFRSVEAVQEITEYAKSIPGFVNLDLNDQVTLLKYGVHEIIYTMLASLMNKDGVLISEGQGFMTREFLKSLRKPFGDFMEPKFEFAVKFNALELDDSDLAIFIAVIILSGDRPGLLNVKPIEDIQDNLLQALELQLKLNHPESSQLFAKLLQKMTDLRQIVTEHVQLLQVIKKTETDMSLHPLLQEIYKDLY

The nature of experiment [14]: qHTS assay for small molecule agonists of the antioxidant response element (ARE) signaling pathway (AID 743202; active = well fitted activation curve with a large enough effect in the signal ratio in the repeat runs, not every such curve was filed as active; the % refers to the signal ratio). A digest of the protocol: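 HepG2 ARE-bla reporter line, 2,000 cells/well; 5 h preincubation 37 C/5% CO2; compound (DMSO) 16 h 37 C; B/G FRET substrate 2 h RT; fluorescence intensity.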
Experiment [15] is described as follows: qHTS assay for small molecule agonists of the antioxidant response element (ARE) signaling pathway - cell viability counter screen (AID 743203; calls by dose curve; note: nearly all actives have a fitted effect of over 55% in size). In short, it runs like this:
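Luminescence read-out (CellTiter-Glo, 30 min at room temperature) measured cell viability in the same wells as the ARE beta-lactamase reporter. HepG2 ARE-bla cells were treated with compounds for 16 hrs at 37C/5% CO2.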

Experiment [16] can be described thus: qHTS assay for small molecule activators of the heat shock response signaling pathway - cell viability counter screen (AID 743209). Note: nearly all actives have a fitted effect of over 50% in size. A digest of the protocol: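 HSE-bla HeLa; 1500 cells/well; overnight 37 C, 5% CO2; compound 5 h 37 C; LiveBLAzer B/G substrate 2.5 h RT; CellTiter-Glo 30 min RT; luminescence.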
Experiment [17] in a line: qHTS assay for small molecule activators of the heat shock response signaling pathway (AID 743210; active = well fitted activation curve with a large enough effect in the signal ratio in the repeat runs, with a control signal flat, not every such curve was filed as active; the % refers to the signal ratio; note: series mostly up to about 63 µM). In short, it runs like this: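 Beta-lactamase reporter read-out: FRET substrate fluorescence after 2.5 h at RT, following 5 h compound treatment at 37 C of HeLa cells carrying HSE-driven bla reporter; quantitative HTS format.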
Experiment [18] concerns the target Peroxisome proliferator-activated receptor gamma (Homo sapiens) (UniProt P37231). As to the kind of experiment: qHTS assay to identify small molecule agonists of the peroxisome proliferator-activated receptor gamma (PPARg) signaling pathway (AID 743094; active = well fitted activation curve with a large enough effect in the signal ratio in the repeat runs, not every such curve was filed as active; the % refers to the signal ratio). A digest of the protocol: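 HEK293H PPARg-bla cells, 5 h settle at 37C/5% CO2; compound (DMSO) 17 h, 37C; B/G FRET substrate 1 h RT; fluorescence intensity read-out. qHTS format.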

A short description of experiment [19]: qHTS assay to identify small molecule antagonists of the peroxisome proliferator-activated receptor gamma (PPARg) signaling pathway - cell viability counter screen (AID 743194). Note: nearly all actives have a fitted effect of over 55% in size. In short, it runs like this:
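Cytotoxicity counter screen in PPARg-bla HEK293H cells, same wells as reporter assay. Compounds plus 50 nM rosiglitazone (final) for 17 h at 37 C, then viability read by CellTiter-Glo luminescence.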

Chain of Aryl hydrocarbon receptor (Homo sapiens) (P35869 whole entry, looked up): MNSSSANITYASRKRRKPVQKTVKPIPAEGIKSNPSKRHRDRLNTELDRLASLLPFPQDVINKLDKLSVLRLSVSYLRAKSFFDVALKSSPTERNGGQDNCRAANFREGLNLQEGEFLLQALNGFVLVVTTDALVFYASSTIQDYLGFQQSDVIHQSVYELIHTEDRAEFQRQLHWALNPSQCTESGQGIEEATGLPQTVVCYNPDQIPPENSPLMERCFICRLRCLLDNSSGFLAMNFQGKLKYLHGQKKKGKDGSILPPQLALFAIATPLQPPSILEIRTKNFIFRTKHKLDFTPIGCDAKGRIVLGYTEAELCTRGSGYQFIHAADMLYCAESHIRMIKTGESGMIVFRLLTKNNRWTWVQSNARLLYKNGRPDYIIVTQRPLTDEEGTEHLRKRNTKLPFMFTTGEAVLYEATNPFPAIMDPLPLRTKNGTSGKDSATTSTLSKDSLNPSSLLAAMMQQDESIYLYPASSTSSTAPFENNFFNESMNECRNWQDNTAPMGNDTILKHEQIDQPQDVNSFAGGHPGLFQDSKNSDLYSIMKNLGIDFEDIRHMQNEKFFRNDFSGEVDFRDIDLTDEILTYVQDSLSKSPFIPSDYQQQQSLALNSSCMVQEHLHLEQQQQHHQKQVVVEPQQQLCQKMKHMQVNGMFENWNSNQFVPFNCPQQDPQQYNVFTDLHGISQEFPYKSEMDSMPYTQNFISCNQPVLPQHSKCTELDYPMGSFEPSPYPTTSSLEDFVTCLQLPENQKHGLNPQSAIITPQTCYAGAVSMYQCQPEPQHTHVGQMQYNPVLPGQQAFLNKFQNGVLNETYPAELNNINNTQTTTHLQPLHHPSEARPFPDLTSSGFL
Chain of Aromatase (Homo sapiens) (P11511 whole entry, looked up): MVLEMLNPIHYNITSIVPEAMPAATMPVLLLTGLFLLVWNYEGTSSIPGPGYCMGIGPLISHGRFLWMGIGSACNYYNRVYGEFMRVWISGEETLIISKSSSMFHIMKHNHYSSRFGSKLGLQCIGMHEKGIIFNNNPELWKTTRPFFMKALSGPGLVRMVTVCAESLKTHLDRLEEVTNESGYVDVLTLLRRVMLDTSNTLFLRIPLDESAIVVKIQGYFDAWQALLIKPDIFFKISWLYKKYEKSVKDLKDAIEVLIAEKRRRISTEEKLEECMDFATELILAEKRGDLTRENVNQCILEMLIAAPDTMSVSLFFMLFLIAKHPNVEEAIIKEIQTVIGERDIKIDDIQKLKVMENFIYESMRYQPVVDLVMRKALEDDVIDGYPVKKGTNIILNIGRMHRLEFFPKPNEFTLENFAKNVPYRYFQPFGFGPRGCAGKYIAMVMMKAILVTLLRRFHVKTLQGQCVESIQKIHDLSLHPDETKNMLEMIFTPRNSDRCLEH
Chain of Estrogen receptor (Homo sapiens) (P03372 whole entry, looked up): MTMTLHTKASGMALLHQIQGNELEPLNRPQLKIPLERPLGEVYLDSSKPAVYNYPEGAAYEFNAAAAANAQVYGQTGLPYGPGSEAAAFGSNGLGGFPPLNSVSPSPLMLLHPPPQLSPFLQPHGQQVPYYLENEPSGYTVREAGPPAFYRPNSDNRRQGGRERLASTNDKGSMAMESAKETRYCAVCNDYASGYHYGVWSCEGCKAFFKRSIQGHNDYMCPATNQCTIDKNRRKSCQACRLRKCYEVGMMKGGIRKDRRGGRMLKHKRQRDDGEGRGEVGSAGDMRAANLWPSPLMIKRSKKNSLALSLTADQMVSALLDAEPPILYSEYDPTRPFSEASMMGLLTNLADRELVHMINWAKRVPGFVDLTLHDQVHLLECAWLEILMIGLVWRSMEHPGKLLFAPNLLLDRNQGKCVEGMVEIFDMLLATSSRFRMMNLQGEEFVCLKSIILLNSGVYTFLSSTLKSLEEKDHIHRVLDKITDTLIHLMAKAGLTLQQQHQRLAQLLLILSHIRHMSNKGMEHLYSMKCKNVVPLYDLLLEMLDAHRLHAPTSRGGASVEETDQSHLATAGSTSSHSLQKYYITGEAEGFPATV

As for `CCn1ccnc1CC1COc2ccccc2O1` (centres undefined), the Potency entry (in experiment [1]; in [2]; in [6]; in [7]; in [9]; with Aromatase (Homo sapiens)) was “inactive” each time. Besides, the Potency entry in experiment [10], in [11], in experiment [12], in [13], in experiment [14] and in [15] was “inactive” in each case. The compound was called inactive in experiment [3], in [4], in [5], in [8], in [16] and in experiment [17].
As for `CC(=O)OC/C=C(\C)CC/C=C(\C)CCC=C(C)C`, the Potency entry (in experiment [1]; in [2]; in experiment [6]; in experiment [7]; in [9]; with Aromatase (Homo sapiens)) was “inactive” throughout. For the same compound, the Potency entry in experiment [10], in experiment [12], in experiment [13] and in experiment [15] was “inactive” throughout. The call in experiment [3], in experiment [4], in experiment [5], in experiment [18], in experiment [19] and in experiment [16] was inactive.
Turning to `CCc1nccnc1CC`, the Potency entry (in experiment [1]; in [2]; in experiment [6]; in experiment [9]; with Aromatase (Homo sapiens); in experiment [10]) was “inactive” each time. The Potency result in experiment [11], in [12], in experiment [13] and in [15] was “inactive” each time. The compound was called inactive in experiment [3], in experiment [4], in experiment [5], in experiment [8], in experiment [18] and in [19]. The outcome in experiment [16] and in [17] was inactive.
With `CS(=O)(=O)O`, the Potency result (in experiment [1]; in experiment [2]; in experiment [6]; in experiment [7]; in [9]; in the experiment with Aromatase (Homo sapiens)) was “inactive” in each case. The Potency result in experiment [10], in experiment [11], in [12], in experiment [14] and in experiment [15] was “inactive” throughout. For the same compound, the compound was called inactive in experiment [3], in [4], in experiment [5], in experiment [8], in experiment [16] and in [17].
`CC(C)CCCC(C)N` (centres undefined): the Potency result (in experiment [1]; in experiment [2]; in experiment [6]; in experiment [9]; in the experiment with Aromatase (Homo sapiens); in experiment [10]) was “inactive” each time. Also, the Potency result in [11], in experiment [12] and in experiment [15] was “inactive” each time. The outcome in experiment [3], in experiment [4], in [5], in [8], in experiment [18] and in [16] was inactive. For the same compound, in experiment [17], the outcome was inactive. Moreover, the Potency in [7] was 21.1 µM (active).
For the compound `c1ccc(CC2=NCCN2)cc1`, the Potency result (in experiment [1]; in experiment [2]; in experiment [6]; in experiment [7]; in experiment [9]; with Aromatase (Homo sapiens)) was “inactive” in each case. For the same compound, the Potency entry in experiment [10], in experiment [11], in experiment [12], in experiment [13], in experiment [14] and in [15] was “inactive” throughout. The result in experiment [3], in [4], in [5], in experiment [8], in [16] and in [17] was inactive.
For `O=C(O)Cc1ccc(CCNS(=O)(=O)c2ccc(Cl)cc2)cc1`, the Potency result (in experiment [1]; in experiment [2]; in experiment [6]; in experiment [7]; in experiment [9]; with Aromatase (Homo sapiens)) was “inactive” throughout. In addition, the Potency result in experiment [10], in [11], in experiment [12], in experiment [13], in experiment [14] and in [15] was “inactive” in each case. Further, the call in experiment [3], in [4], in experiment [5], in experiment [8], in [19] and in experiment [17] was inactive.
As for `O=C1CCCCCCCCCCCN1`, the Potency entry (in experiment [1]; in experiment [2]; in experiment [6]; in [7]; in [9]; with Aromatase (Homo sapiens)) was “inactive” in each case. Also, the Potency result in experiment [10], in experiment [11], in experiment [12], in experiment [14] and in [15] was “inactive” throughout. Further, the compound was called inactive in experiment [3], in [4], in experiment [5], in experiment [8], in experiment [16] and in experiment [17].
